Source: PubChem
MazEF act: increases E. coli MazEF RNase cleavage of RNA; P0AE70; FAM/BHQ RNA-DNA oligo cleavage fluorescence, 5 h; activation, % at 20 µM; 350,000 compounds, 0.32% hits; AID 504720; in the data active = activation above about 50%
Anthrax LF inh2: inhibitors of Bacillus anthracis lethal factor protease; P15917; multiplex microsphere protease cleavage assay, LF; inhibition, % at 10 µM; 360,000 compounds, 0.12% hits; AID 588501
BoNT-A LC inh2: inhibitors of Botulinum neurotoxin A light chain protease. 360,000 compounds, 0.17% hits. multiplex microsphere protease substrate cleavage, flow cytometry. inhibition, % at 10 µM
Autofluor counter: flagged as autofluorescent in microsphere protease counterscreen | compound autofluorescence counterscreen, microsphere flow cytometry; active compounds read high | fluorescence intensity (no concentration beside the values) | 360,000 compounds, 3.1% hits; in the data active = fluorescence intensity above about 16000; inconclusive = no clear call, values can overlap the other calls
BoNT-F LC inh: blocks Botulinum neurotoxin F light chain protease; Multiplex microsphere protease cleavage assay, flow cytometry; inhibition, % at 10 µM; 360,000 compounds, 0.22% hits; in the data active = inhibition above about 35%, passing the limit was not always enough; inconclusive = no clear call, values can overlap the other calls
Numbers stand for hits. Hits are enriched below; roughly 3.6% of the tested compounds scored in any of these assays. Rule as the data show it, unless noted: active = inhibition above about 30%; inconclusive = no clear call, values can overlap the other calls; inactive = below that.

How did Cc1ccc(Cc2c(C3CCCCC3)nc3ccc(Cl)cn23)cc1 do in these assays?
Anthrax LF inh2: inactive; BoNT-A LC inh2: inactive; Autofluor counter: inactive; BoNT-F LC inh: inactive

What do the screens show for `CC(C)(C)OC(=O)N1C(=O)[C@](OC(=O)c2ccccc2)(c2ccc(F)cc2)c2ccccc21`?
Anthrax LF inh2: inactive; BoNT-A LC inh2: inactive; Autofluor counter: inactive; BoNT-F LC inh: inactive

Results for Cc1ncoc1C(=O)Nc1ccc2c(c1)OCCO2 ?
MazEF act: inactive; Anthrax LF inh2: inactive; BoNT-A LC inh2: inactive; Autofluor counter: 18125; BoNT-F LC inh: inactive

How did NC(=O)CSc1nc2scc(-c3ccco3)c2c(=O)n1-c1ccccc1 do in these assays?
MazEF act: inactive; Anthrax LF inh2: inactive; BoNT-A LC inh2: inactive; Autofluor counter: inactive; BoNT-F LC inh: inactive

How did Cc1ccc2cc(C)c(N3CCN(c4ccccn4)CC3)nc2c1 do in these assays?
MazEF act: inactive; Anthrax LF inh2: inactive; BoNT-A LC inh2: inactive; Autofluor counter: 23535; BoNT-F LC inh: inactive

What do the screens show for `COc1ccc(OC)c(NC(=O)COC(=O)C2CCCCC2)c1`?
MazEF act: inactive; Anthrax LF inh2: inactive; BoNT-A LC inh2: inactive; Autofluor counter: inactive; BoNT-F LC inh: inactive

Results for S=c1[nH]nc(C2CC2c2ccc(Cl)cc2)n1-c1ccc(Cl)cc1 (stereo not given) ?
MazEF act: inactive; Anthrax LF inh2: inactive; BoNT-A LC inh2: inactive; Autofluor counter: inactive; BoNT-F LC inh: inactive

What do the screens show for `O=C(NCc1ccc2c(c1)OCO2)c1cccc(S(=O)(=O)N2CCCC2)c1`?
MazEF act: inactive; Anthrax LF inh2: inactive; BoNT-A LC inh2: inactive; Autofluor counter: inactive; BoNT-F LC inh: inactive

What do the screens show for `CCC(C)c1ccc(NC(=O)CC(C)=O)cc1` (stereo not given)?
MazEF act: inactive; Anthrax LF inh2: inactive; BoNT-A LC inh2: inconclusive; Autofluor counter: 22794; BoNT-F LC inh: inactive

What do the screens show for `COc1ccccc1C(=O)NCc1ccco1`?
MazEF act: inactive; Anthrax LF inh2: inactive; BoNT-A LC inh2: inactive; Autofluor counter: inactive; BoNT-F LC inh: inactive

What do the screens show for `O=S(=O)(c1ccc(S(=O)(=O)N(Cc2ccccc2)Cc2ccco2)cc1)N1CCCC1`?
MazEF act: inactive; Anthrax LF inh2: inactive; BoNT-A LC inh2: inactive; Autofluor counter: 16963; BoNT-F LC inh: inactive

Results for CC1CN(S(=O)(=O)c2cccc(-c3csc(-c4ccccc4)n3)c2)CC(C)O1 (stereo not given) ?
MazEF act: 70; Anthrax LF inh2: inactive; BoNT-A LC inh2: inactive; Autofluor counter: inactive; BoNT-F LC inh: inactive

Results for O=C(Nc1cccc(Cl)c1)c1csc([C@@H]2C[C@H](O)[C@@H](CO)O2)n1 ?
Anthrax LF inh2: inactive; BoNT-A LC inh2: inactive; Autofluor counter: inactive; BoNT-F LC inh: inactive

Results for O=Cc1ccc(Cl)c(Cl)c1 ?
MazEF act: inactive; Anthrax LF inh2: inactive; BoNT-A LC inh2: inactive; Autofluor counter: inactive; BoNT-F LC inh: inactive

Results for COc1ccc(C(=O)c2ccccc2C(=O)c2ccccc2)cc1 ?
MazEF act: inactive; Anthrax LF inh2: inactive; BoNT-A LC inh2: inactive; Autofluor counter: inactive; BoNT-F LC inh: inactive

How did Cc1cc(C)n(-c2ncc3c(n2)N(CCO)CCOC3=O)n1 do in these assays?
MazEF act: inactive; Anthrax LF inh2: inactive; BoNT-A LC inh2: inactive; Autofluor counter: inactive; BoNT-F LC inh: 35

Results for C[C@@H]1CN([C@H](C)CO)C(=O)c2cc(Br)cnc2O[C@H]1CN(C)C(=O)Nc1ccccc1F ?
MazEF act: inactive; Anthrax LF inh2: inactive; BoNT-A LC inh2: inactive; Autofluor counter: inactive; BoNT-F LC inh: inactive

How did Cc1ccc(C(=O)Nc2cc(=O)n(C)c(=O)n2C)o1 do in these assays?
MazEF act: inactive; Anthrax LF inh2: inactive; BoNT-A LC inh2: inconclusive; Autofluor counter: 22513; BoNT-F LC inh: inactive

How did CN1C(=O)C(C)(C)c2cc(S(=O)(=O)NCc3ccc(Cl)cc3)ccc21 do in these assays?
MazEF act: inactive; Anthrax LF inh2: inactive; BoNT-A LC inh2: inactive; Autofluor counter: inactive; BoNT-F LC inh: inactive

How did Cc1nn(-c2ccccc2)c(C)c1/C=N/NC(=O)c1cc(-c2ccc(Cl)s2)[nH]n1 do in these assays?
MazEF act: inactive; Anthrax LF inh2: inactive; BoNT-A LC inh2: inactive; Autofluor counter: 17595; BoNT-F LC inh: inactive

Results for O=C(c1cccs1)N(Cc1cccc(F)c1)C1CCS(=O)(=O)C1 (stereo not given) ?
MazEF act: inactive; Anthrax LF inh2: inactive; BoNT-A LC inh2: inactive; Autofluor counter: inactive; BoNT-F LC inh: inactive

How did CC(=O)Nc1cccc(Oc2cnc3ccccc3n2)c1 do in these assays?
MazEF act: inactive; Anthrax LF inh2: inactive; BoNT-A LC inh2: inactive; Autofluor counter: 18766; BoNT-F LC inh: inactive

Results for Cc1ccc(NC(=O)C2CCN(S(=O)(=O)c3ccc4c(c3)OCCO4)CC2)nc1 ?
MazEF act: inactive; Anthrax LF inh2: inactive; BoNT-A LC inh2: inactive; Autofluor counter: inactive; BoNT-F LC inh: inactive

How did COc1cccc(NC(=O)NCCCCc2ccccc2)c1 do in these assays?
MazEF act: inactive; Anthrax LF inh2: inactive; BoNT-A LC inh2: inactive; Autofluor counter: inconclusive; BoNT-F LC inh: inactive

Results for Cc1c(NS(=O)(=O)N2CCCCC2)c(=O)n(-c2ccccc2)n1C ?
MazEF act: inactive; Anthrax LF inh2: inactive; BoNT-A LC inh2: inactive; Autofluor counter: 16324; BoNT-F LC inh: inactive

What do the screens show for `COc1ccccc1NC(=O)c1cccnc1`?
MazEF act: inactive; Anthrax LF inh2: inactive; BoNT-A LC inh2: inactive; Autofluor counter: inactive; BoNT-F LC inh: inactive

What do the screens show for `CCOc1ccc2[nH]c3c(N4CCN(c5ccccn5)CC4)ncnc3c2c1`?
MazEF act: inactive; Anthrax LF inh2: inactive; BoNT-A LC inh2: inactive; Autofluor counter: 18129; BoNT-F LC inh: inactive

Results for Nc1c(C(=O)Nc2ccc(S(=O)(=O)N3CCCC3)cc2)sc2nc3ccc(OC(F)(F)F)cc3cc12 ?
MazEF act: 402; Anthrax LF inh2: inactive; BoNT-A LC inh2: inactive; Autofluor counter: inactive; BoNT-F LC inh: inactive

Results for Cc1nnc(SCC(=O)NCc2ccc3c(c2)OCO3)s1 ?
MazEF act: inactive; Anthrax LF inh2: inactive; BoNT-A LC inh2: inactive; Autofluor counter: inactive; BoNT-F LC inh: inactive

How did CCC(=Nc1ccc2c(c1)CCC2)c1c(O)n(C2CCCCC2)c(=O)[nH]c1=O do in these assays?
MazEF act: inactive; Anthrax LF inh2: inactive; BoNT-A LC inh2: inconclusive; Autofluor counter: 22000; BoNT-F LC inh: inactive

Results for COc1ccccc1NC(=O)CSc1nc2n[nH]c(C)c2c(=N)n1-c1ccccc1Cl ?
MazEF act: inactive; Anthrax LF inh2: inactive; BoNT-A LC inh2: inactive; Autofluor counter: 22575; BoNT-F LC inh: inactive

How did CC1=CC(=O)N(c2cccc(C(F)(F)F)c2)C1c1ccc(Cl)cc1 (stereo not given) do in these assays?
MazEF act: inactive; Anthrax LF inh2: inactive; BoNT-A LC inh2: inactive; Autofluor counter: 23466; BoNT-F LC inh: inactive

What do the screens show for `O=C(NCC(c1ccco1)N1CCc2ccccc21)c1ccccc1Br` (stereo not given)?
MazEF act: inactive; Anthrax LF inh2: inactive; BoNT-A LC inh2: inactive; Autofluor counter: inconclusive; BoNT-F LC inh: inactive

Results for CC1CCc2cc(F)ccc2N1C(=O)CSc1nnc2c(n1)[nH]c1ccccc12 (stereo not given) ?
MazEF act: inactive; Anthrax LF inh2: inactive; BoNT-A LC inh2: inactive; Autofluor counter: inactive; BoNT-F LC inh: inactive
